Measured values published in PubChem BioAssay (NCATS).
Records with an inconclusive call do not appear. Activity calls are given as the source filed them. The call rests on the fitted dose curve; in most records, active means well fitted cell-killing curve with a large enough effect; inconclusive means small, poorly fitted or top-dose-only effect, or effect the other way; inactive means flat fitted curve, though single readings scatter.

Tests used:
Experiment in all cases: Primary qHTS to identify gynecologic anti-cancer compounds using libraries of approved drugs and bioactive compounds (AID 1345084); further: nearly all actives have a fitted effect of over 55% in size
CAOV3 = conditions: Gynecologic cancer cell panel viability, ATPlite luminescence, 48 h; series mostly up to 57.5 µM
Method in brief: (§1)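 ATP-based viability (ATPlite), 1,000 cells/well, 16 h pre-incubation, 48 h compound at 37 C, 5% CO2, 15 min RT before read.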

CASKI = conditions: Gynecologic cancer cell panel viability, ATPlite luminescence, 48 h; series mostly up to 57.5 µM
Method in brief: as §1

Es-2 = conditions: Gynecologic cancer cell panel viability, ATPlite luminescence, 48 h; series mostly up to 57.5 µM
Method in brief: as §1

HeLa = conditions: Gynecologic cancer cell panel viability, ATPlite luminescence, 48 h; series mostly up to 57.5 µM
Method in brief: as §1

Hek293T = conditions: Gynecologic cancer cell panel viability, ATPlite luminescence, 48 h, control line for the selectivity index; series mostly up to 57.5 µM
Method in brief: as §1

JEG-3 = conditions: Gynecologic cancer cell panel viability, ATPlite luminescence, 48 h; series mostly up to 57.5 µM
Method in brief: as §1

OV90 = conditions: Gynecologic cancer cell panel viability, ATPlite luminescence, 48 h; series mostly up to 57.5 µM
Method in brief: as §1

PA-1 = conditions: Gynecologic cancer cell panel viability, ATPlite luminescence, 48 h; series mostly up to 57.5 µM
Method in brief: as §1

SKOV3 = conditions: Gynecologic cancer cell panel viability, ATPlite luminescence, 48 h; series mostly up to 57.5 µM
Method in brief: as §1

Tov-21-G = conditions: Gynecologic cancer cell panel viability, ATPlite luminescence, 48 h; series mostly up to 57.5 µM
Method in brief: as §1

Tov112D = conditions: Gynecologic cancer cell panel viability, ATPlite luminescence, 48 h; series mostly up to 57.5 µM
Method in brief: as §1
On the % scale 0 is the no-effect control and ±100 the full control effect.

CCOC(=O)c1ccc(N(C)c2csc(-c3ccccc3)n2)cc1
inactive: Potency (CAOV3) | Potency (CASKI) | Potency (Es-2) | Potency (HeLa) | Potency (Hek293T) | Potency (JEG-3) | Potency (OV90) | Potency (PA-1) | Potency (SKOV3) | Potency (Tov-21-G) | Potency (Tov112D)

COC1=Cc2c(nc3n(c2=O)C(C)C(=O)NC3(O)C(C)C)OC=C1 (stereo not given)
inactive: Potency (CAOV3) | Potency (CASKI) | Potency (Es-2) | Potency (HeLa) | Potency (Hek293T) | Potency (JEG-3) | Potency (OV90) | Potency (PA-1) | Potency (SKOV3) | Potency (Tov-21-G) | Potency (Tov112D)

C/C=C(/C)C(=O)O[C@H]1C=C(C)C[C@H](OC(=O)c2ccc(O)cc2)C2[C@](O)(C(C)C)CC[C@@]21C (stereo not given in full)
inactive: Potency (CAOV3) | Potency (CASKI) | Potency (Es-2) | Potency (HeLa) | Potency (Hek293T) | Potency (JEG-3) | Potency (OV90) | Potency (PA-1) | Potency (SKOV3) | Potency (Tov-21-G) | Potency (Tov112D)

CC(=O)O[C@H]1[C@H](Oc2ccccc2COC(=O)C2(O)C=CCCC2=O)O[C@H](CO)[C@@H](O)[C@@H]1O (stereo not given in full)
inactive: Potency (CAOV3) | Potency (CASKI) | Potency (Es-2) | Potency (HeLa) | Potency (Hek293T) | Potency (JEG-3) | Potency (OV90) | Potency (PA-1) | Potency (SKOV3) | Potency (Tov-21-G) | Potency (Tov112D)

C=C1CCC2C(C)(CO[C@@H]3O[C@H](CO)[C@@H](O)[C@H](O)[C@H]3O)C(O)CCC2(C)C1C(=O)CC1=CCOC1=O (stereo not given in full)
inactive: Potency (CAOV3) | Potency (CASKI) | Potency (Es-2) | Potency (HeLa) | Potency (Hek293T) | Potency (JEG-3) | Potency (OV90) | Potency (PA-1) | Potency (SKOV3) | Potency (Tov-21-G) | Potency (Tov112D)

C=CC(C)(O)CC/C=C(\C)C(=O)OC1CC2(C(=O)O)CCC3(C)C(=CCC4C5(C)CCC(OC6OC(COC7OCC(O)C(O)C7O)C(O)C(OC7OCC(O)C(O)C7O)C6OC6OC(CO)C(O)C(O)C6OC6OCC(O)C(O)C6O)C(C)(C)C5CCC43C)C2CC1(C)C (stereo not given)
inactive: activity change, negative = cytotoxicity (CAOV3) 2.82% [at 6.55 µM] | activity change, negative = cytotoxicity (CASKI) 0.559% [at 6.55 µM] | activity change, negative = cytotoxicity (Es-2) 6.29% [at 6.55 µM] | activity change, negative = cytotoxicity (HeLa) 13.4% [at 6.55 µM] | activity change, negative = cytotoxicity (Hek293T) -1.17% [at 6.55 µM] | activity change, negative = cytotoxicity (JEG-3) -1.3% [at 6.55 µM] | activity change, negative = cytotoxicity (OV90) 0.467% [at 6.55 µM] | activity change, negative = cytotoxicity (PA-1) 9.33% [at 6.55 µM] | activity change, negative = cytotoxicity (SKOV3) -0.175% [at 6.55 µM] | activity change, negative = cytotoxicity (Tov-21-G) 1.97% [at 6.55 µM] | activity change, negative = cytotoxicity (Tov112D) 4.31% [at 6.55 µM]

C#Cc1cnc2[nH]c(=O)n(C(CC)CC)c2n1
inactive: Potency (CAOV3) | Potency (CASKI) | Potency (Es-2) | Potency (HeLa) | Potency (Hek293T) | Potency (JEG-3) | Potency (OV90) | Potency (PA-1) | Potency (SKOV3) | Potency (Tov-21-G) | Potency (Tov112D)

CC1CCC2C(C(=O)O)=CC3C(O)C(C)(C)CC123 (stereo not given)
inactive: Potency (CAOV3) | Potency (CASKI) | Potency (Es-2) | Potency (HeLa) | Potency (Hek293T) | Potency (JEG-3) | Potency (OV90) | Potency (PA-1) | Potency (SKOV3) | Potency (Tov-21-G) | Potency (Tov112D)

CC1CCC2(C)C(CC(O)C(O)C23CO3)C1(C)CCC1=CC(=O)OC1O (stereo not given)
inactive: Potency (CAOV3) | Potency (CASKI) | Potency (Es-2) | Potency (HeLa) | Potency (Hek293T) | Potency (JEG-3) | Potency (OV90) | Potency (PA-1) | Potency (SKOV3) | Potency (Tov-21-G) | Potency (Tov112D)

CC1=CC(=O)C2C(C)(C)CCCC2(C)C12CCC1(COC(=O)C1)O2 (stereo not given)
inactive: Potency (CAOV3) | Potency (CASKI) | Potency (Es-2) | Potency (HeLa) | Potency (Hek293T) | Potency (JEG-3) | Potency (OV90) | Potency (PA-1) | Potency (SKOV3) | Potency (Tov-21-G) | Potency (Tov112D)

CC(c1c[nH]c2ccccc12)C(O)C(=O)O (stereo not given)
inactive: Potency (CAOV3) | Potency (CASKI) | Potency (Es-2) | Potency (HeLa) | Potency (Hek293T) | Potency (JEG-3) | Potency (OV90) | Potency (PA-1) | Potency (SKOV3) | Potency (Tov-21-G) | Potency (Tov112D)

C=C1CC/C=C(/CO)C(=O)C[C@@H]2[C@@H]1CC2(C)C
inactive: Potency (CAOV3) | Potency (CASKI) | Potency (Es-2) | Potency (HeLa) | Potency (Hek293T) | Potency (JEG-3) | Potency (OV90) | Potency (PA-1) | Potency (SKOV3) | Potency (Tov-21-G) | Potency (Tov112D)

COc1ccc2c(c1O)OC[C@H]1c3ccc(O)cc3O[C@@H]21
inactive: Potency (CAOV3) | Potency (CASKI) | Potency (Es-2) | Potency (HeLa) | Potency (Hek293T) | Potency (JEG-3) | Potency (OV90) | Potency (PA-1) | Potency (SKOV3) | Potency (Tov-21-G) | Potency (Tov112D)

C1CCN2CC3C[C@@H](CN4CCCC[C@@H]34)[C@H]2C1
inactive: Potency (CAOV3) | Potency (CASKI) | Potency (Es-2) | Potency (HeLa) | Potency (Hek293T) | Potency (JEG-3) | Potency (OV90) | Potency (PA-1) | Potency (SKOV3) | Potency (Tov-21-G) | Potency (Tov112D)

O=C(O[C@H]1[C@@H]2C=CO[C@@H](O[C@@H]3O[C@H](CO)[C@@H](O)[C@H](O)[C@H]3O)[C@@H]2[C@@]2(CO)O[C@@H]12)c1ccc(O)cc1
inactive: Potency (CAOV3) | Potency (CASKI) | Potency (Es-2) | Potency (HeLa) | Potency (Hek293T) | Potency (JEG-3) | Potency (OV90) | Potency (PA-1) | Potency (SKOV3) | Potency (Tov-21-G) | Potency (Tov112D)
